# esBAF inh: inhibitors of esBAF chromatin remodeling in mouse ES cells | Bmi1-luciferase knock-in reporter, 24 h; 100% = twice the neutral-well signal | reporter increase, % at 12.5 µM | 350,000 tested, 2% active | AID 602393; in the data active = activation above about 40%; inconclusive = no clear call, values can overlap the other calls;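 note: 0% = median of the plate's neutral control wells and 100% = double that signal; a rise in the Bmi1 reporter signal indicates esBAF inhibition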
# MITF TRPM1 HTS: activators of MITF-driven TRPM1 promoter activity in SK-MEL-5 cells. SK-MEL-5 TRPM1-promoter luciferase, 24 h; % of positive control, neutral wells = 0. activation, % at 12.5 µM. 300,000 tested, 0.75% active;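 active = mean activation of at least 80% with every replicate also reaching 80%; inconclusive = mean reaches 80% but some replicate falls short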;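 note: 0% = neutral control wells and 100% = parthenolide positive control wells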
# Wnt bcat act: activators of Wnt/beta-catenin signaling. Wnt/beta-catenin reporter cell assay, activator, plate reader. activation, % at 9.35 µM. 300,000 tested, 1.2% active. AID 743398; in the data active = activation above about 30%, passing the limit was not always enough; inconclusive = no clear call, values can overlap the other calls;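 note: 0% = neutral control wells and 100% = positive control wells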
# rRNA inh HTS: inhibits bacterial ribosomal RNA function over humanized ribosomes | E. coli WT GFP vs humanized-ribosome RFP mutants, fluorescence, 24 h; hits give low values; DMSO median 0, no signal -100 | GFP signal change (wild-type ribosome), % (test concentration not listed) | 350,000 tested, 1.6% active | AID 720706;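 active = significant combined selectivity score with lowered wild-type GFP, culture density cut under 30%, mutant RFP and density less affected; inactive = any of these conditions unmet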
# AF4-AF9 inh: inhibitors of human MLL-AF4/AF9 interaction; AlphaScreen, biotin-AF4 peptide binding to FLAG-AF9; inhibition, % at 10 µM; AID 651704; 350,000 tested, 0.47% active; P42568;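 active = every replicate reaching a set inhibition limit, whatever the replicate mean, cut at about 25% in these data; inconclusive = mean inhibition reaches that limit but some replicates miss it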;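 note: 0% = plate neutral control median and 100% = total signal loss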
# Target sequence (P42568 whole entry, looked up): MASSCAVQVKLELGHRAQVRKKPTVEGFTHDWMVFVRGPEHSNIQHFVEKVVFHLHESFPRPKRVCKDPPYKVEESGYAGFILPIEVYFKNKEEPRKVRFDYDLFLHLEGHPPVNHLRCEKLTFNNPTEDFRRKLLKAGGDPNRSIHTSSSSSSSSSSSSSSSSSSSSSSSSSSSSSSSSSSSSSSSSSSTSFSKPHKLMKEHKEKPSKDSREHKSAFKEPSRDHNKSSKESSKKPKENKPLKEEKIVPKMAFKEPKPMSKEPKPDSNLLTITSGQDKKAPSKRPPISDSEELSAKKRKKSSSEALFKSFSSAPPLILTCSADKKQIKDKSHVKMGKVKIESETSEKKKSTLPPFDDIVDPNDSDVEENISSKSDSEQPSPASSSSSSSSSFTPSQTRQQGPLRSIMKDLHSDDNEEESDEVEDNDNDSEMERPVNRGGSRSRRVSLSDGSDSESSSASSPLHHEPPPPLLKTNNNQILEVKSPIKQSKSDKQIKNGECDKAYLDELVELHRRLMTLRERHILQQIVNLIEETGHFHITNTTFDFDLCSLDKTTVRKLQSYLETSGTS
# Active calls of the source: *; ? = inconclusive; / = no result given. Most compounds without a hit are left out; they make up all but 3.7% or so of the library.
SMILES,esBAF inh,MITF TRPM1 HTS,Wnt bcat act,rRNA inh HTS,AF4-AF9 inh
CCOc1ccc(NC(=O)c2ccccc2CO)cc1,?,45,/,/,/
CC(C)C(=O)Nc1cc(S(=O)(=O)Nc2cccc(Cl)c2)ccc1Cl,/,1,0,-22*,-1
Cc1cc(NC(=O)c2ccc(Cl)cc2)c(C(C)C)cc1O,-2,/,/,/,/
CC(C)(C)C(=O)N1CCN(c2ccnc3cc(Cl)ccc23)CC1,-7,/,-3,-13,-6
CCN1CCN(c2ccc(N=Cc3ccccc3O)cc2)CC1,/,-11,-1,11,57*
O=C(NC1CCCC1)N1CC(=O)N2[C@H](CO)[C@@H](c3ccc(/C=C/c4ccccc4)cc3)[C@@H]2C1,/,/,/,-12,8
CCOc1cc(/C=C(\C#N)C(=O)Nc2cccc(C(=O)O)c2)cc(Br)c1OC(=O)c1ccc(OC)cc1,-7,2,-1,-33*,2
O=C(c1ccccn1)C1CCCN(Cc2nc(Cc3cccc(F)c3)no2)C1 (stereo not drawn),-3,-8,-5,5,-43
Cc1cc(C)n2ncc(/C(N)=N/OC(=O)c3ccccc3F)c2n1,/,?,38*,/,2
COc1cc([N+](=O)[O-])ccc1NC(=O)NNC(=O)CCc1ccccc1,-5,-4,-2,2,0
Oc1sc(C=Nc2ccccc2)c2ccccc12,77*,40,58*,/,/
Cc1sc2ncnc(Sc3ccccc3C(=O)Nc3ccc(C#N)cc3)c2c1C,/,-11,-3,-23*,1
C=CCn1cn[nH]c1=S,-6,2,-1,13,-1
Cc1ccc(NC(=S)/C(=C(\[O-])c2ccc(Cl)s2)[n+]2cccc(CO)c2)cc1C,14,-17,-1,-1,10
COc1ccc(CCNC(=O)CC(NC(=O)c2ccccc2Cl)c2ccccc2)cc1 (stereo not drawn),/,-4,0,5,2
CCC(=O)N1CCN(c2ccccc2NC(=S)NC(=O)c2ccco2)CC1,2,7,0,-16,4
Nc1c(C(=O)C2CC2)sc2nc3c(cc12)CCC3,/,117*,8,-5,-7
Cc1ccsc1/C=N\NC(=O)c1ccc2c(c1)OCO2,-2,/,39*,/,0
COc1ccc(C2CC2/C(C)=N/OC(=O)C2CC2)cc1 (stereo not drawn),2,8,1,-4,-1
COc1ccc(C(Nc2cc(C)ccn2)c2ccc3ccc(C)nc3c2O)cc1 (stereo not drawn),2,-15,0,3,22
CCN(CC)C(=O)COC(=O)C1=NN(c2cc(C)ccc2C)C(=O)CC1,-2,-11,-4,8,-3
O=C(Nc1ccc(C2=NCCN2)cc1)c1ccc(C(=O)Nc2ccc(C3=NCCN3)cc2)c([N+](=O)[O-])c1,/,19,2,-58,38*
CC(C(=O)Nc1ccc2c(c1)OCO2)c1ccc([N+](=O)[O-])cc1 (stereo not drawn),/,-11,0,/,/
N/C(Cc1ccc([N+](=O)[O-])cc1)=N\OC(=O)c1ccccc1Br,10,2,5,/,/
Cc1nc2ccc(NC(=O)c3cccs3)cc2s1,/,121*,25,1,-15
SMILES,esBAF inh,MITF TRPM1 HTS,Wnt bcat act,rRNA inh HTS,AF4-AF9 inh
CCNC(=O)COc1ccc(OCc2ccccc2)cc1,15,32,15,-2,2
CC(=O)Nc1ccc(S(=O)(=O)Nc2cccc(-c3csc(C)n3)c2)cc1,12,-12,0,/,-1
O=C(Nc1nc2cc3c(cc2s1)OCCO3)c1ccc([N+](=O)[O-])o1,20,-34,51*,5,0
C[C@@H]1CCCCO[C@@H](CN(C)C(=O)Nc2cccc3ccccc23)[C@H](C)CN([C@@H](C)CO)C(=O)c2cc(NC(=O)Nc3ccc(C(F)(F)F)cc3)ccc2O1,4,/,/,-1,-1
Cc1[nH]c2ccc(F)cc2c1CCN(Cc1cccnc1)C(=S)NC(C)(C)C,1,12,-1,-8,11
O=C(NC1CC1)c1ccc(-c2cnc3cccnn23)cc1,25,/,35*,-3,0
COc1ccc(C(=O)Nc2ccc3c(c2)nc(CCNC(=O)c2ccco2)n3C)cc1,48*,37,16,/,-2
CN1OC[C@@H]2C(=O)N3CCc4c([nH]c5ccccc45)[C@@H]3C[C@@H]21,1,/,-1,4,-1
Cc1ccc2c(c1)P(=O)(O)c1cc(C)ccc1O2,/,-2,-1,3,-1
CN(C)C(=O)c1ccc(-c2ccccc2[C@@H]2[C@@H](CO)N(C(=O)C3CCC3)[C@H]2C#N)cc1,/,/,/,-1,0
COc1ccc(NC(=O)c2cc3ccccc3cc2O)cc1,?,79,35*,-4,-2
Cc1ccc(NC(=O)c2cc(-c3cccc(O)c3)on2)cc1C,49*,55,23,-23,0
CN(C)CCN(C(=O)c1cccc2ccccc12)c1nc2cc3c(cc2s1)OCO3,-8,-7,-1,-59,28*
Cc1ccc(C(=O)Nc2ccc3c(c2)OCO3)cc1S(=O)(=O)N1CCCC1,79*,46,/,/,/
COc1ccc(S(=O)(=O)N2CCN(c3ccc(C)cc3C)CC2)cc1OC,4,1,-3,-5,-3
COc1cc(C(=O)O/N=C(\N)c2cccc([N+](=O)[O-])c2)cc(OC)c1OC,-2,12,-1,9,-2
COc1ccc(-c2csc(NC(=O)CC(NC(C)=O)c3ccccc3)n2)cc1OC (stereo not drawn),1,-16,0,-28*,1
COc1cccc(-c2ncc3ccccn23)c1,52*,57,4,/,/
O=C(NCCC1CCCC1)c1cccs1,50*,/,3,9,1
Fc1ccc(-c2csc3ncnc(N4CCN(Cc5ccccc5)CC4)c23)cc1,0,1,-3,-23*,3
CN(C)c1ncnc2c1ncn2-c1ccccc1,59*,26,4,6,-5
C[C@H]1CN([C@@H](C)CO)C(=O)c2cc(-c3ccc(C(=O)N(C)C)cc3)cnc2O[C@H]1CN(C)C(=O)CN(C)C,-3,/,/,1,-6
C=CCOc1ccc(/C=C/C(=O)OCC(=O)N2CCN(C(C)=O)CC2)cc1,1,-3,-4,-3,-1
C[C@@H]1CCCCO[C@H](CN(C)C(=O)NC2CCCCC2)[C@H](C)CN([C@@H](C)CO)C(=O)c2cc(NC(=O)Nc3ccc(C(F)(F)F)cc3)ccc2O1,2,/,/,5,-2
O=C(c1c[nH]c(C(=O)N2CCN(c3ccccc3F)CC2)c1)c1cccc(Cl)c1Cl,-2,-31,-2,-28*,2
SMILES,esBAF inh,MITF TRPM1 HTS,Wnt bcat act,rRNA inh HTS,AF4-AF9 inh
Cc1[nH]c2ccccc2c1C(=O)CSc1nnc(C2CC2)o1,7,11,1,2,26*
Cc1ccc(S(=O)(=O)/N=C(/Nc2c(C)cccc2C)c2ccccc2)cc1,4,3,0,-36*,0
COc1ccc(Cc2nc3ccc(C(=O)NCCSC)cc3o2)cc1,28,/,5,0,-15
Cc1ccsc1C(=O)NNC(=O)COc1ccccc1Cl,21,36,6,0,-1
Fc1ccccc1Nc1nc(N2CCOCC2)nc(N2CCOCC2)n1,-8,-4,-1,8,-1
CN1c2ccc(Br)cc2[C@@H]2[C@@H](CCN2C(=O)Nc2cccc(F)c2)[C@H]1CO,-3,/,/,-3,/
COc1cc(/C=N/N2CCOCC2)ccc1OCc1ccc(Cl)cc1,/,96*,11,11,-2
CCN(CC)S(=O)(=O)c1cc(NC(=O)C(C)N2CCN(c3ccccn3)CC2)ccc1C (stereo not drawn),8,-6,0,-20*,-2

# Source: PubChem BioAssay (Broad Institute)
